Like-named read-outs stand apart in the source and are kept apart here.

Data on 8 compounds can be found in article PMC11062922 (Nature Chemical Biology, 2023).

Parameters in all cases: species or system human, MV4-11 + K-562 + COLO205 + SK-N-BE2 + OVCAR-8
The test system of assay [1] is BTK. The settings on record: read-out: apparent Kd, compound concentrations: 100 nM and 1000 nM (sheet 'Samples'), n = 1.
Assay [2] concerns CSK. The settings on record: read-out: apparent Kd, compound concentrations: 100 nM and 1000 nM (sheet 'Samples'), n = 1.
The test system of assay [3] is DDR1. The conditions noted are these: read-out: apparent Kd, compound concentrations: 100 nM and 1000 nM (sheet 'Samples'), n = 1.
The subject of assay [4] is EGFR. The conditions noted are these: read-out: apparent Kd, compound concentrations: 100 nM and 1000 nM (sheet 'Samples'), n = 1.
The subject of assay [5] is LYN. The conditions noted are these: read-out: apparent Kd, compound concentrations: 100 nM and 1000 nM (sheet 'Samples'), n = 1.
In assay [6] the test system is ACAD11. The settings on record: read-out: apparent Kd, compound concentrations: 100 nM and 1000 nM (sheet 'Samples'), n = 1.
The subject of assay [7] is ACVR1. The settings on record: read-out: apparent Kd; compound concentrations: 100 nM and 1000 nM (sheet 'Samples'), CATDS: 0.23402364017956601; n = 1.
Assay [8] has as its system EPHA1. The settings on record: read-out: apparent Kd, compound concentrations: 100 nM and 1000 nM (sheet 'Samples'), n = 1.
Assay [9] concerns SIK2. The conditions noted are these: read-out: apparent Kd, compound concentrations: 100 nM and 1000 nM (sheet 'Samples'), n = 1.
In assay [10] the test system is FLT3. The settings on record: read-out: apparent Kd; compound concentrations: 100 nM and 1000 nM (sheet 'Samples'), CATDS: 0.15169843184363399; n = 1.
The test system of assay [11] is FRK. The settings on record: read-out: apparent Kd, compound concentrations: 100 nM and 1000 nM (sheet 'Samples'), n = 1.
Assay [12] has as its system SRC. The conditions noted are these: read-out: apparent Kd, compound concentrations: 100 nM and 1000 nM (sheet 'Samples'), n = 1.
Assay [13] deals with TNK2. The conditions noted are these: read-out: apparent Kd, compound concentrations: 100 nM and 1000 nM (sheet 'Samples'), n = 1.
The test system of assay [14] is ZAK. The settings on record: read-out: apparent Kd, compound concentrations: 100 nM and 1000 nM (sheet 'Samples'), n = 1.
Assay [15] relates to ACVR1B. The settings on record: read-out: apparent Kd; compound concentrations: 100 nM and 1000 nM (sheet 'Samples'), CATDS: 1.87484218332362E-2; n = 1.

For `NS(=O)(=O)CCc1cccc(Nc2nccc(-c3c(-c4cccc(NC(=O)c5c(F)cccc5F)c4)nn4ccccc34)n2)c1` [GSK336735A], the potency estimated from few doses was 756 nM in assay [1] (CATDS: 6.9613472327250694E-2); 1220 nM in [2] (CATDS: 5.7355343721703998E-2); 1570 nM in assay [3] (CATDS: 5.2826618660154298E-2); 1520 nM in assay [4] (CATDS: 5.3399275908321601E-2); 720 nM in assay [5] (CATDS: 7.1175193729883096E-2).

For `CN1CCN(c2ccc(Nc3nc(N)c(C(=O)c4ccc5c(c4)OCCO5)s3)cc2)CC1` [RO0505124-000], the potency estimated from few doses in [6] (CATDS: 0.36798074276012699) is 137 nM.

For the compound `CS(=O)(=O)c1ccc(-c2cnc(N)c(C(=O)Nc3ccccc3)n2)cc1` [VE-821], the potency estimated from few doses was 334 nM in [6] (CATDS: 0.28747433490732499) and 475 nM in [7].

Take `Fc1cc(Cl)ccc1Nc1ccnc2cc(-c3ccc(CN4CCOCC4)o3)ccc12` [GW560109X]: the potency estimated from few doses in assay [8] (CATDS: 7.1072488518175297E-2) is 699 nM; in assay [9] (CATDS: 7.4326552669870996E-2), 630 nM.

As for `CS(=O)(=O)Cc1ccc(Nc2nccc(-c3c(-c4cccc(NC(=O)c5c(F)cccc5F)c4)nn4ccccc34)n2)cc1` [GSK323543A], the potency estimated from few doses was 1140 nM in [1] (CATDS: 6.87410205009992E-2), 1930 nM in assay [3] (CATDS: 5.7176748718511097E-2), 2130 nM in assay [4] (CATDS: 5.5544990287731598E-2) and 1440 nM in assay [5] (CATDS: 6.3006631754301101E-2).

In the case of `c1ccc(Oc2ccc(Nc3ccnc4cc(-c5ccc(CN6CCCCC6)o5)ccc34)cc2)nc1` [GW567143X], the potency estimated from few doses in [8] (CATDS: 6.2167566437911E-2) is 315 nM; in assay [10], 60.9 nM; in assay [11] (CATDS: 3.9738345055864897E-2) it was 1100 nM; in assay [5] (CATDS: 4.1336056970238899E-2) it was 956 nM; in [12] (CATDS: 5.3011588623511699E-2), 464 nM; in assay [13] (CATDS: 3.98580587888741E-2) it was 1080 nM. Moreover, the potency estimated from few doses in [14] (CATDS: 3.3669776805855603E-2) was 2210 nM.

Consider `N#Cc1cnc2cc(-c3cnc(CNCCN4CCOCC4)s3)ccc2c1Nc1ccc(Oc2ccccc2)cc1` [GW664114X], for which the potency estimated from few doses in [2] (CATDS: 6.7492290868603394E-2) is 448 nM; in assay [4] (CATDS: 4.1929469071091803E-2), 2090 nM; in assay [5] (CATDS: 6.1309680787230501E-2) it was 562 nM; in [12] (CATDS: 8.2949353782893101E-2) it was 293 nM.

Turning to `CC(C)c1nc(-c2cccc(NS(=O)(=O)c3c(F)cccc3F)c2)c(-c2ccnc(Nc3ccc(N4CCOCC4)nc3)n2)s1.Cl` [GSK1723980B], the potency estimated from few doses was 614 nM in assay [15]; 1260 nM in assay [1] (CATDS: 1.5505297907028599E-2); 81.6 nM in [2] (CATDS: 4.9145326105273501E-2); 1660 nM in assay [4] (CATDS: 1.4688482058743299E-2); 261 nM in [8] (CATDS: 2.59841988169222E-2); 538 nM in assay [11] (CATDS: 1.9563018152501301E-2). The potency estimated from few doses in assay [5] (CATDS: 2.8217143003072001E-2) is 219 nM; in [9] (CATDS: 1.4802843404643599E-2), 1590 nM; in [12] (CATDS: 2.25730576079274E-2), 364 nM; in [13] (CATDS: 1.9330772041295699E-2), 558 nM; in assay [14] (CATDS: 1.6677685613390399E-2), 926 nM.
